Records with an inconclusive call do not appear. Entries that show only a call come without a potency. Activity calls are given as the source filed them. Calls come from the whole dose curve; as a rule, active = well fitted cell-killing curve with a large enough effect in the repeat runs; inconclusive = weak or mixed curves, or effect the other way; inactive = flat fitted curve, though single readings scatter.
experiment: qHTS assay to identify small molecule antagonists of the retinoid acid receptor (RAR) signaling pathway - cell viability counter screen (AID 1159551); conditions: C3RL4 cells viability, ATP luminescence (CellTiter-Glo), 6 h; series mostly up to 92.4 µM; note: nearly all actives have a fitted effect of over 35% in size
Summary of the method: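 In this counter screen, the RARE-luciferase line C3RL4 was exposed for 6 h at 37 C and 5% CO2 to compounds with retinol at 1 uM final. Cellular ATP, read by luminescence, served as the viability measure.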

Question: Which Potency does the source give for `CCC1(CCC(C)C)C(=O)NC(=O)NC1=O` here?
Answer: inactive

Question: For `Clc1ccccc1`, which Potency is on record?
Answer: inactive

Question: With `CCCCC1C(=O)NC(=O)N(C2CCCCC2)C1=O` (centres undefined) as the compound, how does the Potency read?
Answer: inactive

Question: For `C[C@H](N)[C@H](O)c1ccc(O)c(O)c1`, which Potency is on record?
Answer: inactive

Question: Which Potency does the source give for `CCCN(CCC)c1c([N+](=O)[O-])cc(C(C)C)cc1[N+](=O)[O-]` here?
Answer: inactive

Question: For `CCOC(C(=O)OCCN(C)C)(c1ccccc1)c1ccccc1`, which Potency is on record?
Answer: inactive

Question: With `O=C=NC1CCCCC1` as the compound, how does the Potency read?
Answer: inactive

Question: For `CCOP(=S)(OCC)SCSc1cc(Cl)ccc1Cl`, which Potency is on record?
Answer: inactive

Question: Which Potency does the source give for `CCCCCCCCCCCCN(C)C` here?
Answer: inactive

Question: With `O=C(O)c1cc(I)cc(I)c1I` as the compound, how does the Potency read?
Answer: inactive

Question: For `CN1C(=O)CN=C(c2ccccc2)c2cc([N+](=O)[O-])ccc21`, which Potency is on record?
Answer: inactive

Question: Which Potency does the source give for `CCOP(=S)(OCC)Oc1ccc(S(C)=O)cc1` (centres undefined) here?
Answer: inactive

Question: Which Potency does the source give for `CC(C)(c1ccccc1)c1cc(-n2nc3ccccc3n2)c(O)c(C(C)(C)c2ccccc2)c1` here?
Answer: inactive

Question: Which Potency does the source give for `Cc1nnc(-c2ccccc2)c(=O)n1N` here?
Answer: inactive

Question: Which Potency does the source give for `O=CC=O` here?
Answer: inactive

Question: Which Potency does the source give for `CCC1(CC)C(=O)NC(=O)NC1=O` here?
Answer: inactive

Question: Which Potency does the source give for `CC(Cl)C(=O)O` (centres undefined) here?
Answer: inactive

Question: Which Potency does the source give for `O=S(=O)(Cl)Cl` here?
Answer: inactive

Question: For `COc1ccc(C(O)(c2cncnc2)C2CC2)cc1` (centres undefined), which Potency is on record?
Answer: inactive

Question: Which Potency does the source give for `O=C(O)CCCOc1ccc(Cl)cc1Cl` here?
Answer: inactive

Question: For `O=C1CC[C@@]2(O)[C@H]3Cc4ccc(O)c5c4[C@@]2(CCN3CC2CC2)[C@H]1O5`, which Potency is on record?
Answer: inactive

Question: For `C=CCSSCC=C`, which Potency is on record?
Answer: inactive

Question: With `Nc1ccccc1C(=O)OCC(O)CO` (centres undefined) as the compound, how does the Potency read?
Answer: inactive

Question: Which Potency does the source give for `FC(F)OC(F)(F)C(F)Cl` (centres undefined) here?
Answer: inactive

Question: Which Potency does the source give for `COCc1cnc(C2=NC(C)(C(C)C)C(=O)N2)c(C(=O)O)c1` (centres undefined) here?
Answer: inactive

Question: With `Nc1cc(Cl)cc(C(=O)O)c1Cl` as the compound, how does the Potency read?
Answer: inactive

Question: With `CCCCC#N` as the compound, how does the Potency read?
Answer: inactive

Question: For `CC1(C)CC(=O)CC(C)(C)N1[O]`, which Potency is on record?
Answer: inactive

Question: For `CCCCCCCCCCCCCCCl`, which Potency is on record?
Answer: inactive

Question: With `FC(Cl)(Cl)C(F)(Cl)Cl` as the compound, how does the Potency read?
Answer: inactive

Question: With `CC(C)(C)OOC(C)(C)CCC(C)(C)OOC(C)(C)C` as the compound, how does the Potency read?
Answer: inactive

Question: Which Potency does the source give for `ClCc1ccccc1Cl` here?
Answer: inactive

Question: Which Potency does the source give for `c1ccc2sc(SNC3CCCCC3)nc2c1` here?
Answer: inactive

Question: With `O=S(=O)(c1ccccc1)c1ccccc1` as the compound, how does the Potency read?
Answer: inactive

Question: With `O=C(O)C(Cl)(Cl)Br` as the compound, how does the Potency read?
Answer: inactive

Question: For `N#CC(C#N)=Cc1ccc(O)c(O)c1`, which Potency is on record?
Answer: inactive

Question: With `O=C(O)C(F)(F)C(F)(F)C(F)(F)C(F)(F)C(F)(F)F` as the compound, how does the Potency read?
Answer: inactive

Question: With `C=CCc1ccc(OC(=O)Cc2ccccc2)c(OC)c1` as the compound, how does the Potency read?
Answer: inactive

Question: For `C[C@H]1O[C@H](OC2[C@@H](O)[C@@H](O)C(O)[C@H](O)[C@H]2O)[C@@H](N)C[C@@H]1N=C(N)C(=O)O` (some centres undefined), which Potency is on record?
Answer: inactive

— PubChem BioAssay (Tox21)
